# JMJD2A Tudor inh = blocks the human JMJD2A Tudor domain | O75164 | AlphaScreen JMJD2A-Tudor / H3K4me3 peptide binding | Potency, µM (highest dose often 114 µM), hits mostly inhibitors | hit rate 4.4% among 390,000 | AID 504339; also: nearly all actives have a fitted effect of over 50% in size
# BAZ2B block = blocks human BAZ2B. hit rate 4.4% among 360,000. Potency, µM (series often up to 114 µM), usual class: inhibitors. AlphaScreen BAZ2B-H3K14Ac peptide displacement. AID 504333. Q9UIF8; also: nearly all actives have a fitted effect of over 60% in size
#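 Compounds, titrated to a top concentration of 110 uM, were incubated 30 min at room temperature with preformed BAZ2B/acetyl-K14 H3 peptide complex (50 nM each). Proximity signal was measured by AlphaScreen after 20 min with beads.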
# Sfp PPTase inh = Sfp phosphopantetheinyl transferase inhibition. Biochemical Sfp PPTase activity, qHTS. Potency, µM, hits mostly inhibitors. hit rate 3.5% among 310,000. AID 1490;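 also: the enzyme is Sfp with the accession as filed and its product quenches rhodamine fluorescence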
#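 With Hepes-Na pH 7.6 buffer containing 10 mM MgCl2, Sfp (15 nM) modified BHQ-2-YbbR (12.5 uM) using rhodamine-CoA (5 uM). Two reads 30 minutes apart at 525/598 nm yielded each well's rate.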
# G9a block = inhibitors of human histone lysine methyltransferase G9a; G9a H3K9 monomethylation, AlphaScreen, 2 h; AID 504332; Q96KQ7; Potency, µM (doses to about 102 µM), most hits filed as inhibitors; hit rate 8.8% among 350,000; also: nearly all actives have a fitted effect of over 75% in size
# Target sequence (Q96KQ7 913-1193 limits assumed): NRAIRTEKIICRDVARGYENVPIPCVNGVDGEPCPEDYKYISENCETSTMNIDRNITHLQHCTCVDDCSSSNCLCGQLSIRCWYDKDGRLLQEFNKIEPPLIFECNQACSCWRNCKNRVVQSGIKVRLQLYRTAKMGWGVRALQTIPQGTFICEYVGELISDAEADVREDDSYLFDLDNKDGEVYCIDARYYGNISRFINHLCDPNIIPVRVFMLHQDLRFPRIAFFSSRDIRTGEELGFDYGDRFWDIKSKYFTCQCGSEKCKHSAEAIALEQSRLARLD
#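 Compounds were preincubated with 20 nM G9a for 15 min, after which biotinylated H3K9 peptide (500 nM) and SAM (20 uM) started a 2 h room-temperature reaction. Monomethylated product was quantified by antibody-based AlphaScreen chemiluminescence.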
# HP1b chromo inh = inhibitors of HP1-beta chromodomain binding to methylated histone tails | P83916 | AlphaScreen HP1-beta / biotin-H3K9me3 peptide binding | Potency, µM (top dose mostly 114 µM), usual class: inhibitors | hit rate 0.56% among 390,000; also: nearly all actives have a fitted effect of over 70% in size
# Target sequence (P83916 whole entry, looked up): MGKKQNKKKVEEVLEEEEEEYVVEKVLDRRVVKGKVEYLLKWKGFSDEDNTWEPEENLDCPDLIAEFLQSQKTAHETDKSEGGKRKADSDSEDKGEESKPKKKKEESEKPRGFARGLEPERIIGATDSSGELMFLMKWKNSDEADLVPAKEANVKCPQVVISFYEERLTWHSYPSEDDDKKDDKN
#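 AlphaScreen: HP1-beta (50 nM) preformed 30 min with biotin-H3(1-18)K9me3 peptide (50 nM) in PBS pH 7.4, 0.01% Tween-20. Compound added for 30 min at RT, then streptavidin donor/nickel chelate acceptor beads (10 ug/mL) for 30 min.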
# A number is an active result; – = inactive; ? = inconclusive; · = no result shown; [ ] = dose if it differs, or a comment. The list is not random: actives were taken first. Their share in the collection is about 12%. Calls follow the shape of the dose curve; as a rule, active = well fitted curve in the direction sought with a large enough effect; inconclusive = small, poorly fitted or top-dose-only effect, or another doubt; inactive = no such curve, though single readings can be large; an effect the other way counts as inactive or inconclusive.
SMILES,JMJD2A Tudor inh,BAZ2B block,Sfp PPTase inh,G9a block,HP1b chromo inh
C/C(=N\NC(=O)c1ccc(Cl)cc1)c1ccccn1,25µM,7.9µM,–,·,–
CCOC(=O)c1c(C)[nH]c(C)c1S(=O)(=O)N(C)CC(=O)N(C)Cc1ccccc1,–,–,–,–,–
COc1ccc(CNC(=O)CCc2cn(C)c3ccccc23)cc1,–,?,·,–,–
COC(=O)c1ccccc1NC(=O)Cn1c(=O)n(CCC(=O)NCc2ccc3c(c2)OCO3)c(=O)c2ccccc21,–,–,·,–,–
COC(=O)c1ccc(C2C(C(=O)c3ccco3)=C(O)C(=O)N2c2cc(C)on2)cc1 (stereo unspecified),?,–,–,?,–
N#CCC(=O)N/N=C\c1ccccc1OC/C=C/c1ccccc1,?,50.1µM,–,–,–
CCC(C)(C)NC(=O)C1CCC(CNS(=O)(=O)c2ccc3c(c2)CC(C)N3C(C)=O)CC1 (stereo unspecified),–,–,·,–,–
COc1ccc(C(=O)OCc2cc(=O)n3nc(-c4cccs4)sc3n2)cc1,–,–,·,–,–
COC(=O)/C(=N/Nc1ccccc1)N1CCCc2ccccc21,?,–,–,45µM,–
COc1ccc(C2C(C(C)=O)=C(O)C(=O)N2CCO)c(OC)c1 (stereo unspecified),?,?,–,50.1µM,–
CC(C)(C)c1ccc(C(=O)NCC(c2cccnc2)N2CCc3ccccc3C2)cc1 (stereo unspecified),?,3.2µM,·,?,?
Cc1ccc(-c2nnc(N3CCOCC3)c3ccccc23)cc1S(=O)(=O)N(C)C,–,–,–,–,–
Cc1c(C(=O)Nc2ccc(N3CCOCC3)cc2)oc2ccccc12,56µM,–,–,?,–
CCOc1ccc2nc(NC(=O)CN3C(=O)NC4(CCCC4)C3=O)sc2c1,–,–,·,50.1µM,–
Cc1cccc(NC(=O)c2ccc(COc3ccc4ccccc4c3)o2)n1,–,–,–,–,–
O=C(COC(=O)c1ccccc1OCc1ccccc1Cl)NCC1CCCO1 (stereo unspecified),–,·,·,·,–
Cc1cccc(-c2nnc(SCCC(=O)O)o2)c1,–,–,·,?,–
c1ccc(CNc2nc(-c3ccc4c(c3)OCO4)nc3ccccc23)cc1,·,·,–,–[0.501 µM],·
COC(=O)N[C@H](C[N+](=O)[O-])c1cccc(C)c1,·,·,–,·,·
O=C(O)c1cc(C(=O)O)cc(-c2ccc(/C=c3/sc4nc5ccccc5n4c3=O)o2)c1,22.4µM,20µM,7.08µM,2µM,15.8µM
Nc1ccc(C(=O)N/N=C/c2cn(Cc3ccccc3F)c3ccccc23)cc1,89.1µM,35.5µM,–,·,–
CCc1nc2c(sc3nc4c(cc32)COC(C)(C)C4)c(=O)n1Cc1ccco1,–,?,3.55µM,?,–
C[C@H](N)c1nnc(SCC(N)=O)o1,–,56.2µM,–,12.6µM,–
CC1=NN(c2ccc(C(F)(F)F)cn2)C(=O)C1,79.4µM,8.91µM,–,–,–
C=CCNC(=O)N1CCc2nc(CCCC)c3c(c2C1)CO[C@@H](C)C3,·,·,–,·,·
SMILES,JMJD2A Tudor inh,BAZ2B block,Sfp PPTase inh,G9a block,HP1b chromo inh
CC(=O)c1c(N2CCN(c3ccccc3)CC2)nc(=S)n(-c2ccccc2)c1C,–,–,79µM,–,–
CCOC(=O)[C@]1(C(NC(=O)OC)c2cccc(C)c2)CCCC1=O (stereo partly specified),·,·,–,·,·
COC(=O)C(C)n1nnc2sc(-c3ccccc3)cc2c1=O (stereo unspecified),–,–,–,–,–
CC(=C1C(=O)c2ccccc2C1=O)N1CCN(C/C=C/c2ccccc2)CC1,–,?,56µM,?,–
COc1ccc(/C=C2\SC(=S)N(CCC(=O)N(CCO)Cc3ccccc3)C2=O)cc1OC,–,–,–,–,–
O=C(O)CCCNC(=O)c1cccc(C(=O)NCCCC(=O)O)n1,?,?,–,20µM,–
Clc1ccc(N2CCN(Cc3ccc(Br)o3)CC2)cc1,20µM,50µM,–,13µM,?
COc1cc(OC)cc(-c2c(C#Cc3ccsc3)c3cc(-c4ccc(N(C)C)nc4)ccc3n2C)c1,–,·,·,·,–
CC(CSc1n[nH]c(=S)s1)c1ccccc1 (stereo unspecified),18µM,·,·,·,50µM
O=C(Oc1ccc([N+](=O)[O-])cc1)C1CC(=O)N(c2ccc3c(c2)OCCO3)C1 (stereo unspecified),?,·,·,·,–
Oc1ccc(Cl)cc1CNc1ccccn1,–,–,–,–,–
COc1ccc(C(=O)Nc2ccccc2-c2nc3ccccc3s2)cc1OC,–,–,·,–,–
CCCCNc1c(-c2ccc(SC(C)CC)c(OC)c2)nc2ccc(C)cn12 (stereo unspecified),?,50.1µM,·,–[2.33 µM],–
Cc1[nH]c2ccccc2c1Cc1n[nH]c(=S)n1C,6.3µM,–,–,2µM,–
O=C(NC1(O)C(=O)c2ccccc2C1=O)c1c(Cl)cccc1Cl,–,–,–,56µM,–
c1ccc(CCn2cccc2)nc1,–,·,·,·,–
Cc1c(Cl)ccc2c1NC(=O)[C@]21N[C@@H](Cc2ccccc2)[C@H]2C(=O)N(c3ccc(F)cc3)C(=O)[C@H]21,–,?,–,1.6µM,–
COC(=O)c1ccc(N2CCCCC2)c(NS(=O)(=O)c2ccc(C)cc2)c1,–,–,–,–,–
O=S(=O)(N/N=C/c1ccc(N2CCOCC2)cc1)c1ccccc1,–,–,–,45µM,–
CCn1c(CSc2nc3ccccc3s2)nnc1SCC(=O)c1ccc(Cl)cc1,?,–,–,?,–
CN1/C(=C\C(=O)c2cccc([N+](=O)[O-])c2)Sc2ccccc21,?,–,–,–,–
CC(C)(C)c1ccc(C(=O)NNc2cc(Cl)cc(Cl)c2)cc1,–,–,–,22µM,–
[O-][N+]1=c2ccc(Nc3ccccc3)cc2=NC12CCCCC2,40µM,20µM,–,·,?
Cc1cc2c(s1)c1cnn(Cc3cc(F)ccc3C)c(=O)c1n2C,–,·,·,·,·
Cn1nc(C(=O)Nc2nc3ccccc3[nH]2)ccc1=O,–,?,–,32µM,–
SMILES,JMJD2A Tudor inh,BAZ2B block,Sfp PPTase inh,G9a block,HP1b chromo inh
CCOc1ccc(NC(C(=O)Nc2cccc(C(C)=O)c2)c2ccccc2)cc1 (stereo unspecified),?,40µM,–,45µM,–
S=c1[nH]nc(CNc2cccc(Cl)c2)o1,–,–,–,17.8µM,–
CCOC(=O)c1ccc(NC(=O)c2c(NCc3cc(OC)ccc3OC)sc3c2CCC3)cc1,–,–,·,5.01µM,–
COc1cc(CCC(=O)NCCc2ccc(F)cc2)cc(OC)c1OC,–,·,·,·,–
CCCN(CCC)C(=O)Cn1c(=O)n(Cc2ccc(C(=O)NCCc3ccc(OC)c(OC)c3)cc2)c(=O)c2ccccc21,–,–,·,–,–
O=C(CSc1nnc(-c2cccs2)n1C1CC1)NCC1CCCO1 (stereo unspecified),–,–,·,–[2.33 µM],–

# Source: PubChem
